Biological target: Torsin-1A-interacting protein 2 (Homo sapiens) (UniProt Q8NFQ8)
Assay: LULL1 binders on small-molecule microarray, primary screen, cell lysate, human LULL1 lysate, 635/667 nm fluorescence (AID 1092);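 note: probe is lysate of COS7 cells overexpressing human LULL1; score merges per-feature 667 nm fluorescence with signal-to-noise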
Conditions: hLULL1 lysate binding, 635 nm fluorescence, higher = more signal

Torsin-1A-interacting protein 2 (Homo sapiens), sequence (Q8NFQ8 whole entry, looked up): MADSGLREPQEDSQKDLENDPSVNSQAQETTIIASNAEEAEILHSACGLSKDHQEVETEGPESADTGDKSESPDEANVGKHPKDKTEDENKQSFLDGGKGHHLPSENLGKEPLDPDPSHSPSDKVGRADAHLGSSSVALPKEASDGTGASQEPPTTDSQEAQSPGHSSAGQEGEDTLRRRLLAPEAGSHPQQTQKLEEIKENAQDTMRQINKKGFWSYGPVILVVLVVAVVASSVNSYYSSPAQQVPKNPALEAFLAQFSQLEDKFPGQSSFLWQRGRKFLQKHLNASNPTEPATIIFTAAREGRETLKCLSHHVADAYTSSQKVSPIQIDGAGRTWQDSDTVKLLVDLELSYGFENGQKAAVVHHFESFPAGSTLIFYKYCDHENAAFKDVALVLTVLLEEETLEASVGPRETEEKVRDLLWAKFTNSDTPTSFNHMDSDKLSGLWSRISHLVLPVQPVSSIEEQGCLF

SMILES | composite z-score
CCOC(=O)C1=CCC(c2ccc(C)cc2)N(S(=O)(=O)c2ccc(C)cc2)C1 (stereo unspecified) | 1.69
CN(C)CCCNC(=O)[C@@]1(c2ccc([N+](=O)[O-])cc2)CC(=O)N(C2CCCCC2)[C@@H]1c1ccc(CO)cc1 | 1.09
CC(=O)N1Cc2ccccc2C[C@@]2(COC(c3ccc(OCCCO)cc3)=N2)C1=O | 2.25
COCCOC(=O)N1C(=O)[C@@]2(c3cc(C#CC4=CCCCC4)ccc31)[C@H](C(=O)Nc1nc3ccccc3s1)[C@H]1C(=O)O[C@H](c3ccccc3)[C@H](c3ccccc3)N1[C@@H]2c1ccc(OCCO)cc1 | 1.82
C=CC[C@]1(C(=O)N2CCCCC2)N=C(c2ccc(OCCCO)cc2)O[C@H]1c1ccccc1 | 3.21
O=C1NCC(=O)N2[C@@H]1C[C@@H](C(=O)O)[C@H]2c1cccc(OCCO)c1 | 4.93
O=C1O[C@H](c2ccccc2)[C@H](c2ccccc2)N2[C@H]1[C@@H](C(=O)O)[C@]1(C(=O)Nc3ccc(C#CCCO)cc31)[C@H]2c1ccc(O)cc1 | 0.782
C=CCOC(=O)[C@H]1[C@@H]2C(=O)O[C@@H](c3ccccc3)[C@@H](c3ccccc3)N2[C@@H](c2ccc(OCCOC(=O)[C@@H]3C[C@@H]4C(=O)N[C@@H](CCCCN(C)C)C(=O)N4[C@@H]3c3ccc(O)cc3)cc2)[C@]12C(=O)Nc1ccc(I)cc12 | 2.77
CC(C)(C)OC(=O)CC[C@]12N=C(c3ccc(OCCCO)cc3)O[C@H]1c1ccccc1N(CCS(=O)(=O)c1ccccc1)C2=O | 3.17
CN(C)C(=O)[C@@]1(Cc2ccccc2CN=[N+]=[N-])N=C(c2ccc(OCCCO)cc2)O[C@H]1c1ccccc1 | 3.32
COc1cc2c(cc1OC)CN(C(=O)[C@H]1[C@@H]3C(=O)O[C@@H](c4ccccc4)[C@@H](c4ccccc4)N3[C@@H](c3ccc(O)cc3)[C@]13C(=O)Nc1ccc(C#CC4=CCCCC4)cc13)CC2 | 2.83
CN1C(=O)C2C=CC(C(O)c3cc(C(F)(F)F)cc(C(F)(F)F)c3)N(N3CCCCC3)C2C1=O (stereo unspecified) | 2.65
COCC(=C=CC[C@H](O)c1ccccc1OCCO)C[C@H](O)c1cc(Cl)cc(Cl)c1O | 2.7
CCCN1C(=O)[C@]2(CCS(=O)(=O)c3ccccc3)N=C(c3ccc(OCCCO)cc3)O[C@@H]2c2ccccc21 | 2.84
COc1cc2c(cc1OC)CN(C(=O)[C@H]1[C@@H]3C(=O)O[C@@H](c4ccccc4)[C@@H](c4ccccc4)N3[C@@H](c3ccc(O)cc3)[C@]13C(=O)Nc1ccc(C#CCNC(N)=O)cc13)CC2 | 0.458
CN(C)CCCNC(=O)[C@@]1(C)c2ccccc2C(=O)N(Cc2cc(F)cc(C(F)(F)F)c2)[C@H]1c1ccc(CO)cc1 | 3.12
O=C1C2C=CC(C(O)C3CCCCC3)N(Nc3ccc([N+](=O)[O-])cc3)C2C(=O)N1c1ccccc1 (stereo unspecified) | 3.19
O=C1OCCC/C=C\[C@H]2OC34C=CCN(c5ccc6ccccc6c5)C(=O)[C@H]3N(CCCCCCO)C(=O)[C@@H]4C12 (stereo partly specified) | 0.132
COCCOC(=O)N1C(=O)[C@@]2(c3cc(C#CCNC(N)=O)ccc31)[C@H](C(=O)NC[C@H](O)c1ccccc1)[C@H]1C(=O)O[C@H](c3ccccc3)[C@H](c3ccccc3)N1[C@@H]2c1ccccc1OCCO | 2.6
CC(C)(C)OC(=O)CC[C@@]12N=C(c3ccc(OCCCO)cc3)O[C@@H]1c1ccccc1N(CCS(=O)(=O)c1ccccc1)C2=O | 2.48
COC(=O)[C@@]1(Cc2ccc(F)cc2)[C@H]2c3cc(C(=O)N4CCCC4)n(Cc4cc(C)n(C)n4)c3C[C@H]2CN1C(=O)c1ccccc1 | 3.75
COC(=O)c1c(CC[C@@H](CO)NC(=O)N2CCC[C@H]2Cn2cc(-c3ccccn3)nn2)oc(C(C)=O)c1C(=O)OC | 3.03
CCOC(=O)[C@H]1CC=C2CC1C(=O)N1CCC[C@@H]1[C@@H]2O[Si](C)(C)C(C)(C)C (stereo partly specified) | 0.368
C=CCC(OC(C)=O)[C@@H]1[C@@H](N(Cc2ccc(-c3ccccc3)cc2)C(=O)Cc2ccc(F)cc2)c2cc(OCCCO)ccc2N1C(=O)c1ccc(-c2ccccc2)cc1 (stereo partly specified) | -0.404
CCOC(=O)C[C@H]1[C@H](OC(=O)Cc2ccc3c(c2)OCO3)[C@@H](NC(=O)c2ccc(-c3ccccc3)cc2)c2cc(OCCCO)ccc2N1C(=O)c1ccc2ccccc2n1 | 0.417
COCCCNC(=O)[C@@]1(Cc2ccccc2)N=C(c2ccc(OCCCO)cc2)O[C@H]1c1ccccc1 | 3.36

— PubChem BioAssay
